Hit rate of the full screen: of about 24,000 compounds, about 40 (0.2%) were called active.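 Rule for the calls: active = inhibition of disassembly above about 33% (limit read from the data); inconclusive = likely self-fluorescent, control bead median signal at least 40; inactive = the rest.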 This excerpt belongs to a sample that is enriched for actives.
test system: 26S proteasome (yeast, GFP-tagged, ATP-dependent disassembly); assay: blockers of yeast 26S proteasome breakdown – biochemical, bead-based flow cytometry, GFP-tagged proteasome, primary screen (AID 751); details: anti-FLAG beads, hits give high values, concentration not given here;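 note: plate controls were ATP control with full disassembly for no effect and ATP-gamma-S intact proteasomes for full effect; higher percent means more bead fluorescence retained so stronger block of disassembly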

Inhibition of disassembly, active:
COc1cccc(N2C(=O)C3CCCN3C2c2ccc(F)cc2)c1 (stereo unspecified) 137%
CCN(c1ccc2c(c1)OCO2)S(=O)(=O)c1cc(Br)cc2c1N(C(=O)C1CC1)CC2 28.9%

Inhibition of disassembly, inactive:
Cc1oc(-c2cccc(Cl)c2)[n+]([O-])c1C -1.38%
O=C(COc1ccccc1F)NC1CC1 -1.13%
O=C(C(NS(=O)(=O)c1cccc2nsnc12)c1ccccc1)N1CCN(c2ccccn2)CC1 (stereo unspecified) 0.34%
Cc1ccc(N(C(=O)CC2NC(=O)NC2=O)C2(C(=O)NC3CCCC3)CCCCC2)cc1 (stereo unspecified) -0.11%
Cc1cccc(NC(=O)CSc2nc3c(c(=O)[nH]2)CCC3)c1C 0.47%
O=C(Nc1nsc(-c2ccccc2)n1)c1ccncc1 -0.11%
Cc1noc(C)c1S(=O)(=O)N(CC(=O)NCc1ccc(Cl)cc1)c1ccc2c(c1)OCO2 -0.25%
O=c1c2[nH]c3ccc(Cl)cc3c2ncn1Cc1ccccn1 -0.64%
CCn1cc(C(=O)N2CCN(C3CCCCC3)CC2)c2cc(OC)c(OC)cc2c1=O -1.25%
CCOc1ccc(C2C(C(=O)NC)=C(C)Nc3nc4ccccc4n32)cc1OC (stereo unspecified) -0.82%
CCCNC(=O)Nc1ccccc1C(=O)Nc1ccc(OC)cc1 0.82%
CC(=O)Nc1nonc1-c1nc2ccccc2n1Cc1ccccn1 5.18%
Cc1ccccc1N1CC(c2nc3ccccc3[nH]2)CC1=O (stereo unspecified) 2.43%
CC(=O)Nc1cc2ccc(OC(C)=O)cc2oc1=O 0.02%
COc1ccc2oc(=O)c(C(=O)N3CCN(c4ccccc4F)CC3)cc2c1 -0.83%
COc1ccc(-c2nc(CS(=O)CC(=O)N3CCc4ccccc4C3)c(C)o2)cc1 (stereo unspecified) 1.96%
Cc1ccc(C2CC(=O)NC(SCC(=O)OCc3ccccc3)=C2C#N)o1 (stereo unspecified) -1.12%
COc1ccc(CCNC(=O)CCCCn2c(=O)[nH]c3ccccc3c2=O)cc1OC -2.22%
O=C(CCCCn1c(=O)[nH]c2ccccc2c1=O)NCc1ccc2c(c1)OCO2 1.45%
CC(C)CNC(=O)c1cc(-c2ccc(Br)cc2)on1 -0.25%
COCCn1c(CN(Cc2ccccc2)Cc2ccccc2)nc2c1c(=O)n(C)c(=O)n2C 0.04%
Cc1c2cn[nH]c(=O)c2c(C)n1Cc1ccc(F)cc1 2.63%
CCOC(=O)CN1CC23C=CC(O2)C(C(=O)Nc2ccc(F)cc2)C3C1=O (stereo unspecified) 0.62%
Cn1cccc1Cc1nnc(SCC(=O)NCc2ccc3c(c2)OCO3)n1CCc1ccccc1 1.04%
Nc1nonc1-c1nc2ccccc2n1CCC(=O)O 1.19%
COc1cc(C2C(C(=O)Nc3ccccc3OC)=C(C)Nc3ncnn32)ccc1O (stereo unspecified) -1.23%
CCOc1ccc(CC(=O)Nc2ccc(S(=O)(=O)Nc3cc(C)on3)cc2)cc1OCC 1.32%
O=C(NC1(C(F)(F)F)N=C2SCCN2C1=O)c1ccco1 (stereo unspecified) 1.38%
Cc1ccc(C(CC(=O)O)Nc2nc(N3CCCCC3)nc(N3CCCCC3)n2)cc1 (stereo unspecified) 0.5%
Cc1ccccc1C(=O)NCCN=C1NS(=O)(=O)c2ccccc21 -0.63%
Nc1ccc(-n2nncc2-c2ccco2)cc1 -0.06%
CCCCOC(=O)Nc1nccs1 0.85%
Cc1cc(C(=O)O)c(S(C)(=O)=O)s1 -0.75%
Cc1oc(-c2ccccc2F)nc1CS(=O)(=O)CC(=O)NCCCN(C)C1CCCCC1 -0.8%
Cc1c2cnn(-c3ccccc3)c(=O)c2c(C)n1CCCC(=O)N1CCN(C)CC1 0.62%
Cc1cc(C(=O)NCCCc2ccccc2)no1 0.81%
CCCOC(=O)Nc1sc2c(c1C(=O)OCC)CCC2 1.34%
CCc1ccc(NC(=O)CSc2nc3ccccc3c(=O)n2CCN2CCOCC2)cc1 -3.37%
O=C(O)c1ccc(NC(=O)c2cccs2)cc1 -9.2%
COc1ccc(N2C(=O)C3CCCN3C2c2cccc(OC)c2)cc1 (stereo unspecified) 0.89%
CCCn1c(C(O)c2ccc(OCC)cc2)nc2ccccc21 (stereo unspecified) 0.49%
COc1ccccc1CNC(=O)CCCn1c(=O)c2ccccc2n(CC(=O)NC2CCCC2)c1=O -1.05%
O=C(CN1CCN(C(=O)c2cccc(F)c2)CC1)Nc1ccccc1F 2.43%
CCC(C(=O)Nc1ncccn1)(C(F)(F)F)C(F)(F)F -0.33%
Cc1nnc(SCC(=O)N(C(C)C)C(C)C)nc1C 0.76%
COC(=O)C1C(=O)c2c([nH]c(C(=O)OCCSC)c2C)CC1C (stereo unspecified) -0.89%
COc1ccc(S(=O)(=O)NC2(C(F)(F)F)N=C3SCCN3C2=O)cc1 (stereo unspecified) 0.29%
COc1ccc(-c2c(C)nn3c(N4CCC(C(=O)N5CCCCC5)CC4)cc(C)nc23)cc1OC -1.42%
O=C(CN1C(=O)COc2ccccc21)NCCN1CCc2ccccc2C1 -0.95%
COc1ccc2c(c1)CCc1c(C(=O)N3CCCC3)noc1-2 -0.25%
CCOC(=O)CN1C(=O)C(O)(CC(=O)c2ccccn2)c2ccccc21 (stereo unspecified) 0.68%
CCCCC(=O)Nc1cc(C)c2c(=O)oc3ccccc3c2n1 -3.04%
O=C(CCN1C(=O)c2ccncc2C1=O)Nc1ccc2c(c1)OCCO2 -0.98%
CC(=O)Nc1ccc(S(=O)(=O)N2CCC(N(C)CCC(C)C)CC2)cc1 0.37%
Cc1cccc2c1N(CC(=O)OC(C)C)C(=O)C2=O 1.8%
CCOC(=O)N1CCN(S(=O)(=O)c2cc(Br)cc3c2N(C(=O)C2CC2)CC3)CC1 3.18%
CC(C(=O)N1CCOCC1)N1c2cccc3cccc(c23)S1(=O)=O (stereo unspecified) -0.85%
CCOC(=O)C1CCN(C(=O)Cc2c(C(=O)O)[nH]c3ccccc23)CC1 1.78%
CCOC(=O)C1C(=O)C=C(c2ccc(OC)cc2)CC1c1ccco1 (stereo unspecified) -0.2%
